Laboratory results taken from PubChem BioAssay (NCI).
The panel holds about 79,000 compounds, 15% with a hit somewhere; the sample as a whole holds those more often. Active and inactive are the calls of the source. No stated cut-off is given here; in the data, active means growth inhibition above about 70%; inactive means the rest.

Legend:
[1] = NCI Yeast Anticancer Drug Screen. Data for the rad52 strain (AID 147);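 further: 0% = growth of vehicle-treated control cultures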; conditions: S. cerevisiae rad52 mutant growth inhibition, hits give high values
How it was run: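 Genetically altered yeast (DNA damage repair defect) treated with compound; inhibition calculated relative to vehicle.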

[2] = NCI Yeast Anticancer Drug Screen. Data for the wt1 strain (AID 149);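 further: 0% = growth of vehicle-treated wt1 cultures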; conditions: S. cerevisiae wt1 strain (SPY 50644) growth inhibition, hits give high values
How it was run: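 Each compound is tested on wt1 yeast and the loss of growth versus vehicle gives the inhibition value.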

[3] = NCI Yeast Anticancer Drug Screen. Data for the rad50EPP+ strain (AID 151);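 further: 0% = growth of vehicle-treated control cultures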; conditions: S. cerevisiae rad50 mutant strain, hits give high values
How it was run: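 Strain rad50EPP+; compound exposure; % growth inhibition vs vehicle.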

[4] = NCI Yeast Anticancer Drug Screen. Data for the mgt1 strain (AID 153); conditions: S. cerevisiae mgt1 mutant growth inhibition, hits give high values
How it was run: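 Read-out: yeast growth inhibition vs vehicle control. Strain mgt1, drawn from a panel altered in DNA damage repair or cell cycle control.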

[5] = NCI Yeast Anticancer Drug Screen. Data for the rad50 strain (AID 155);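 further: 0% = growth of vehicle-only cultures of the same strain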; conditions: S. cerevisiae rad50 strain growth inhibition, hits give high values
How it was run: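 Vehicle-treated cultures provide the reference for the growth inhibition reported for compound-exposed, repair-deficient yeast.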

[6] = NCI Yeast Anticancer Drug Screen. Data for the mec2-1 strain (AID 157); conditions: S. cerevisiae mec2-1 strain, hits give high values
How it was run: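 Cells of the genetically defined mec2-1 yeast strain are incubated with test compound. Inhibition of growth is calculated against vehicle-treated controls.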

[7] = NCI Yeast Anticancer Drug Screen. Data for the rad14 strain (AID 159);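 further: 0% = growth of vehicle-treated control cultures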; conditions: S. cerevisiae rad14 strain growth inhibition, hits give high values
How it was run: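 Inhibition of growth is reported for a repair-deficient yeast mutant following compound treatment, calculated relative to cultures that received vehicle.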

[8] = NCI Yeast Anticancer Drug Screen. Data for the CLN2oe strain (AID 163);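 further: 0% = growth of vehicle-only control cultures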; conditions: S. cerevisiae CLN2oe strain, hits give high values
How it was run: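 Strain altered in cell-cycle control, incubated with compound; growth compared to solvent-treated controls.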

[9] = NCI Yeast Anticancer Drug Screen. Data for the bub3 strain (AID 167); conditions: S. cerevisiae bub3 mutant strain, hits give high values
How it was run: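 Mutant yeast screening strain plus compound; vehicle-treated cultures serve as the 0% inhibition reference.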

[10] = NCI Yeast Anticancer Drug Screen. Data for the wt2 strain (AID 169); conditions: S. cerevisiae wt2 strain growth inhibition, hits give high values
How it was run: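 Steps: yeast strain treated with compound; growth recorded; inhibition calculated relative to cultures given vehicle alone.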

[11] = NCI Yeast Anticancer Drug Screen. Data for the mlh1 strain (AID 171);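 further: 0% = growth of vehicle-treated control cultures of the same strain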; conditions: S. cerevisiae mlh1 strain growth inhibition, hits give high values
How it was run: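 Yeast screen: mutant strain plus compound, growth scored against vehicle control wells.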

[12] = NCI Yeast Anticancer Drug Screen. Data for the sgs1 strain (AID 173);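 further: 0% = growth of vehicle-only control cultures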; conditions: S. cerevisiae sgs1 mutant, hits give high values
How it was run: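 Inhibition of yeast growth served as the measure. The mutant strain was treated with each compound, and growth was normalised to cultures receiving vehicle alone.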

[13] = NCI Yeast Anticancer Drug Screen. Data for the rad18 strain (AID 177); conditions: S. cerevisiae rad18 mutant growth inhibition, hits give high values
How it was run: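 Inhibition values reflect reduced yeast growth compared with vehicle-treated controls, using a strain engineered with a DNA damage repair defect.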

[14] = at 5.0 µM (retest, dose inferred, filed as 0.5)
[15] = at 50.0 µM (retest, dose inferred, filed as 5.0)

Measured: growth inhibition

O=NN(CCCl)C(=O)NC1CCCCC1
inactive: [1]; at 1.2 µM 6% | [1]; at 3.7 µM 11% | [1]; at 11.0 µM 33% | [1]; at 33.0 µM 44% | [1]; at 100.0 µM 50% | [2]; at 1.2 µM -2% | [2]; at 3.7 µM -1% | [2]; at 11.0 µM 1% | [2]; at 33.0 µM 5% | [2]; at 100.0 µM -5% | [3]; at 1.2 µM 16% | [3]; at 3.7 µM 24% | [3]; at 11.0 µM 45% | [3]; at 33.0 µM 61% | [3]; at 100.0 µM 49% | [4]; at 1.2 µM -3% | [4]; at 3.7 µM -2% | [4]; at 11.0 µM 1% | [4]; at 33.0 µM 2% | [4]; at 100.0 µM 10% | [5]; at 1.2 µM 5% | [5]; at 3.7 µM 12% | [5]; at 11.0 µM 39% | [5]; at 33.0 µM 55% | [5]; at 100.0 µM 52% | [6]; at 1.2 µM -1% | [6]; at 3.7 µM 4% | [6]; at 11.0 µM 10% | [6]; at 33.0 µM 13% | [6]; at 100.0 µM 13% | [7]; at 1.2 µM 1% | [7]; at 3.7 µM 7% | [7]; at 11.0 µM 13% | [7]; at 33.0 µM 15% | [7]; at 100.0 µM 14% | [8]; at 1.2 µM -3% | [8]; at 3.7 µM -2% | [8]; at 11.0 µM -3% | [8]; at 33.0 µM -5% | [8]; at 100.0 µM 18% | [9]; at 1.2 µM -4% | [9]; at 3.7 µM -3% | [9]; at 11.0 µM 3% | [9]; at 33.0 µM 14% | [9]; at 100.0 µM 12% | [10]; at 1.2 µM -3% | [10]; at 3.7 µM -2% | [10]; at 11.0 µM 2% | [10]; at 33.0 µM 11% | [10]; at 100.0 µM 49% | [11]; at 1.2 µM 0% | [11]; at 3.7 µM 1% | [11]; at 11.0 µM 8% | [11]; at 33.0 µM 11% | [11]; at 100.0 µM 17% | [12]; at 1.2 µM 4% | [12]; at 3.7 µM 7% | [12]; at 11.0 µM 22% | [12]; at 33.0 µM 34% | [12]; at 100.0 µM 43% | [13]; at 1.2 µM 29% | [13]; at 3.7 µM 46% | [13]; at 100.0 µM 53%
active: [13]; at 11.0 µM 84% | [13]; at 33.0 µM 92%

CCOC(=O)CNC(=O)c1[nH]cnc1/N=N/N(C)C
active: [1]; at 100.0 µM 98% | [2]; at 100.0 µM 98% | [5]; at 50.0 µM 89.6% | [5]; at 100.0 µM 97% | [6]; at 50.0 µM 90.3%
inactive: [1]; at 1.2 µM -12% | [1]; at 3.7 µM -11% | [1]; at 11.0 µM -12% | [1]; at 33.0 µM 6% | [2]; at 1.2 µM 8% | [2]; at 3.7 µM 9% | [2]; at 11.0 µM 12% | [2]; at 33.0 µM 12% | [3]; at 1.2 µM -23% | [3]; at 3.7 µM -21% | [3]; at 11.0 µM -21% | [3]; at 33.0 µM -30% | [3]; at 100.0 µM -13% | [5]; at 1.2 µM -5% | [5]; at 3.7 µM 4% | [5]; [14] -10% | [5]; at 11.0 µM 2% | [5]; at 33.0 µM 5% | [5]; [15] 7% | [6]; at 1.2 µM -8% | [6]; at 3.7 µM -10% | [6]; [14] -7% | [6]; at 11.0 µM -8% | [6]; at 33.0 µM -6% | [6]; [15] -17%
